Assay outcomes: PubChem BioAssay, several laboratories
The list is not random: actives were taken first. Their share in the collection is about 4.2%.
FBA Mtb inh: inhibitors of M. tuberculosis fructose-bisphosphate aldolase | purified M. tuberculosis FBA, fluorescence read-out | inhibition, % at 1 µM | 360,000 compounds, 2.3% hits | P9WQA3; in the data active = inhibition above about 27%
Target sequence (P9WQA3 whole entry, looked up): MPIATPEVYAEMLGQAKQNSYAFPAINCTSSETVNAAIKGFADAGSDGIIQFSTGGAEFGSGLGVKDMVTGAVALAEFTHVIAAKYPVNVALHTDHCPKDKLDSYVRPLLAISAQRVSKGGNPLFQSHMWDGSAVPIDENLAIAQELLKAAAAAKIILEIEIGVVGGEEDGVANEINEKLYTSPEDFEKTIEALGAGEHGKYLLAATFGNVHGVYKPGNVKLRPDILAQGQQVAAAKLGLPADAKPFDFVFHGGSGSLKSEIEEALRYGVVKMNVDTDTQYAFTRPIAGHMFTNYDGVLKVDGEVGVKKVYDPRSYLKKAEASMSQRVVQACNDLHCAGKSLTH
Mtb betalactam: beta-lactam sensitization of Mtb H37Rv; M. tuberculosis H37Rv growth with meropenem, percent inhibition; inhibition, % at 25 µM; 330,000 compounds, 0.27% hits;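 also: growth measured after seven days incubation then overnight dye step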
RecA intein inh: inhibitors of M. tuberculosis RecA intein splicing; inhibition, % (concentration not given with the values); 290,000 compounds, 0.75% hits; P9WHJ3; AID 2221; cell-free RecA intein splicing, fluorescence; in the data active = inhibition above about 30%; inconclusive = no clear call, values can overlap the other calls
GDH-TPI inh: inhibits GDH-TPI coupling enzymes, artifact for Mtb FBA screen; GDH-TPI coupled enzyme counterscreen, NADH absorbance; inhibition, % at 4.8 µM; 360,000 compounds, 1.2% hits; AID 588335; in the data active = inhibition above about 30%
CCHF vOTU inh: blocks the CCHF virus ovarian tumor domain protease; 370,000 compounds, 0.55% hits; CCHFV vOTU protease, Pep-AMC fluorescence; AID 651958; inhibition, % at 11.5 µM; in the data active = inhibition above about 30%
GFP chromo cs: counter-screen GFP chromophore formation inhibition; shares compounds with RecA intein inh; cell-free GFP chromophore formation, fluorescence; EC50, µM; 2,100 compounds, 83% hits
Each line names hits and unclear results; the compound was inactive in the other large screens (follow-up assays come after a bar, where shown). Unless noted, no rule for the calls is given here.

CN(C(=O)C(Cl)Cl)c1ccc(OC(=O)c2ccco2)cc1	RecA intein inh 36 | GFP chromo cs inactive
O=C(NS(=O)(=O)NC1CCCCC1)C1=C(N2CCCC2)COC1=O	none (no result: RecA intein inh)
Cc1ccc(C(c2c(C)[nH][nH]c2=O)c2c(C)[nH][nH]c2=O)cc1	RecA intein inh 98 | GFP chromo cs 0.54
O=C(/C=C/c1ccco1)NC(=S)Nc1ccc(C(=O)O)cc1	none
O=C(Nc1nnc(SCc2cccc(F)c2)s1)c1ccco1	none
CCOC(=O)N/N=C\c1ccc(OC(=O)c2ccco2)cc1	RecA intein inh 34 | GFP chromo cs inactive
CCCC(=O)OCCNc1cc(SCCC(=O)OC)c2nonc2c1[N+](=O)[O-]	RecA intein inh 39 | GFP chromo cs 18
O=C(NCc1cccnc1)/C(=C/c1ccc(-c2cccc(Cl)c2)o1)S(=O)(=O)c1ccccc1	none
CCCC1C(C#N)=C(N)Oc2n[nH]c(C(C)(C)C)c21 (stereo not given)	RecA intein inh 74.4 | GFP chromo cs 1.67
COc1ccc(N2CCN(c3ncnc4c3[nH]c3ccccc34)CC2)cc1	none
COc1ccc(Cn2ccc3ccc(-c4ccc5ccn(C(=O)C6CCC6)c5c4)cc32)cc1	none (no result: FBA Mtb inh, Mtb betalactam, RecA intein inh, GDH-TPI inh)
CCOc1ccc(-n2c(C)cc(C(=O)CCl)c2C)cc1	RecA intein inh 48 | GFP chromo cs 28
C=CCOC(=O)C1=C(C)OC(N)=C(C#N)C1c1ccoc1 (stereo not given)	Mtb betalactam inconclusive (no result: RecA intein inh)
COC(=O)CSc1nc2sc3c(c2c(=O)n1C1CCCCC1)CCN(C)C3	RecA intein inh 39 (no result: FBA Mtb inh, GDH-TPI inh, CCHF vOTU inh) | GFP chromo cs inactive
N#Cc1nc(-c2ccccc2Cl)oc1NCC1CCCO1 (stereo not given)	none
CCOC(=O)c1cnc(N)nc1C(F)(F)F	RecA intein inh 60.8 | GFP chromo cs inactive
COc1ccc(OC)c(CCNC(=O)c2ccc3c(c2)N(Cc2ccccc2)CCS3)c1	none
O=C(CN1C(=O)S/C(=C/C=C/c2ccccc2)C1=O)Nc1ccc(C(=O)O)cc1	none
COC(=O)CC1(c2cccc3ccccc23)C(=O)c2ccccc2C1=O	RecA intein inh 42 | GFP chromo cs 6.6
Oc1c(C=C2N=c3ccccc3=N2)sc(=S)n1-c1ccc(F)cc1	none
COc1cccc(NC(=O)Nc2nc3ncccn3c2-c2ccc(C(F)(F)F)cc2)c1	none (no result: FBA Mtb inh, Mtb betalactam, RecA intein inh, GDH-TPI inh)
CC(=O)OCCNc1cc(SCc2ccco2)c2nonc2c1[N+](=O)[O-]	RecA intein inh 78 (no result: CCHF vOTU inh) | GFP chromo cs 11
CCOC(=O)[C@@]12CCCC=C1N(CCc1ccc(Cl)cc1)C(=O)[C@H]2CC(=O)NCc1ccc(C)o1	none (no result: FBA Mtb inh, Mtb betalactam, RecA intein inh, GDH-TPI inh)
COc1ccc(C2Nc3ccccc3C(=O)N2NC(=O)c2ccccc2)cc1OC (stereo not given)	none
CCOC(=O)c1[nH]c(=O)c2ccccc2c1O	RecA intein inh 56 | GFP chromo cs 26
COC(=O)[C@]12C[C@H](CC(=O)N3CCCC3)C(=O)N(CCc3ccc(OC)c(OC)c3)C1=C[C@H](C(C)(C)C)O[C@@H]2C	none (no result: FBA Mtb inh, Mtb betalactam, RecA intein inh, GDH-TPI inh)
Cc1ccc(NC(=O)Nc2nnc(-c3ccncc3)s2)cc1C	none
COc1ccccc1-c1cccc2c3c([nH]c12)[C@@H]1C[C@H]2[C@@H](C(=O)N1CC3)[C@H](C)ON2C	none (no result: FBA Mtb inh, Mtb betalactam, RecA intein inh, GDH-TPI inh)
CC1(C)Cc2c(C#N)c(SCC(=O)c3ccccc3)nc(N3CCOCC3)c2CO1	none
Cc1onc(-c2ccc(Cl)cc2)c1-c1ccn(S(=O)(=O)c2ccccc2)n1	none (no result: FBA Mtb inh, Mtb betalactam, RecA intein inh, GDH-TPI inh)
CCOC(=O)Cc1[nH]nc2c1C(c1ccoc1)C(C#N)=C(N)O2 (stereo not given)	RecA intein inh 65 | GFP chromo cs 26
CCOC(=O)C/C(C)=N/NC(=O)COc1ccccc1C	RecA intein inh 61.9 | GFP chromo cs 12.9
COc1ccc(S[C@]2(C(=O)N3CCOCC3)CC(=O)N(C(=O)Nc3ccc(C)c(Cl)c3)[C@@H]2c2ccc(OC)cc2)cc1	none (no result: FBA Mtb inh, Mtb betalactam, RecA intein inh, GDH-TPI inh)
Cn1cnc([N+](=O)[O-])c1S(=O)(=O)c1ccc(Cl)cc1	RecA intein inh 61 (no result: Mtb betalactam) | GFP chromo cs 39
Oc1[nH]c(=S)sc1C=C1N=c2ccccc2=N1	RecA intein inh 57 | GFP chromo cs inactive
COC(=O)COc1ccc(C(=O)OC)cc1	none
CN(C)c1cccc(/C=C2\CC3(OC(=O)c4ccc(Cl)cc4)CCCN2C3)c1 (stereo not given)	none (no result: FBA Mtb inh, Mtb betalactam, RecA intein inh, GDH-TPI inh)
CN1C(=O)C[C@@](C#N)(C(=O)NCc2ccccc2)[C@H]1c1ccccc1	none (no result: FBA Mtb inh, Mtb betalactam, RecA intein inh, GDH-TPI inh)
Cc1ccc(NC(=O)c2sc3ncnc(N4CCN(c5ccccn5)CC4)c3c2C)c(C)c1	RecA intein inh 73 | GFP chromo cs inactive
Cc1nn(-c2ccccc2)c2c1C1(C(=O)N(C(C)C)c3ccccc31)C(C#N)=C(N)O2 (stereo not given)	RecA intein inh 81 | GFP chromo cs 12
CCC1C(=O)N(c2nc(C)cc(C)n2)N=C1C (stereo not given)	RecA intein inh 67 | GFP chromo cs 20
N#Cc1nc(-c2ccc(F)cc2)oc1N1CCN(C(=O)c2ccco2)CC1	none
COC(=O)N/N=C\c1ccc(OC(=O)c2ccco2)cc1	RecA intein inh 40 | GFP chromo cs inactive
O=C(CN1C(=O)S/C(=C\C=C\c2ccccc2)C1=O)Nc1ccc(C(=O)O)cc1	RecA intein inh 35.3, GDH-TPI inh 57.1 | GFP chromo cs inactive
Cn1nc(-c2ccc(Cl)cc2)nc2c(=O)n(C)c(=O)nc1-2	Mtb betalactam inconclusive, RecA intein inh 94.4 (no result: FBA Mtb inh, GDH-TPI inh, CCHF vOTU inh) | GFP chromo cs 0.365
O=C(NC1C(=O)NNC1c1ccc(Cl)cc1)c1ccc(F)cc1 (stereo not given)	RecA intein inh 69.7 | GFP chromo cs 29.9
Cc1[nH][nH]c(=O)c1C(c1ccc([N+](=O)[O-])cc1)c1c(C)[nH][nH]c1=O	RecA intein inh 96 | GFP chromo cs 0.69
Cc1cc(N2CCCN(C)CC2)n2nc(C)nc2n1	none (no result: FBA Mtb inh, Mtb betalactam, RecA intein inh, GDH-TPI inh)
Cc1nc2ccc(NC(=O)c3cc(Cl)ccc3F)cc2c(=O)[nH]1	none (no result: FBA Mtb inh, Mtb betalactam, RecA intein inh, GDH-TPI inh)
CC(Oc1ccc(F)cc1)C(=O)Oc1ccc(N(C)S(=O)(=O)c2ccccc2)cc1 (stereo not given)	RecA intein inh 39 | GFP chromo cs inactive
Cc1cc(-c2ccccc2)nc(N(C)C)c1S(C)(=O)=O	none
C=CCn1c(-c2cccnc2Cl)nc2ccccc21	RecA intein inh 85.3 | GFP chromo cs inactive
Cc1cccc2c1NC(=O)/C2=C\C(=O)c1cccs1	none
CCN(CC)C(=O)CC[C@H]1CC[C@]2(CCCN(S(=O)(=O)C3CCCCC3)C2)O1	none (no result: FBA Mtb inh, Mtb betalactam, RecA intein inh, GDH-TPI inh)
